According to PubChem BioAssay (NCATS):
Records with an inconclusive call do not appear. Calls of active or inactive are those of the source. Calls follow the shape of the dose curve; as a rule, active = well fitted inhibition curve with a large enough effect; inconclusive = small, poorly fitted or top-dose-only effect; inactive = no such curve, though single readings can be large or run the other way.

How the values were obtained:
[1] = target: Retinaldehyde dehydrogenase 3 (Homo sapiens) (UniProt P47895); assay: qHTS for Inhibitors of the Aldehyde Dehydrogenase Family (ALDH1A3) Confirmatory screens (AID 2061311); also: nearly all actives have a fitted effect of over 60% in size; also: potency is read from the fitted curve at half-maximal effect
[2] = target: Retinal dehydrogenase 2 (Homo sapiens) (UniProt O94788); assay: qHTS for Inhibitors of the Aldehyde Dehydrogenase Family (ALDH1A2) Confirmation screens (AID 2061314); also: nearly all actives have a fitted effect of over 65% in size; also: potency is read from the fitted curve at half-maximal effect
[3] = target: Retinaldehyde dehydrogenase 3 (Homo sapiens) (UniProt P47895); assay: qHTS for Inhibitors of the Aldehyde Dehydrogenase Family (ALDH1A3) Primary screen (AID 2061315); also: potency is read from the fitted curve at half-maximal effect
[4] = target: Aldehyde dehydrogenase 1A1 (Homo sapiens) (UniProt P00352); assay: qHTS for Inhibitors of the Aldehyde Dehydrogenase Family (ALDH1A1) Confirmatory screens (AID 2061316); also: nearly all actives have a fitted effect of over 65% in size; also: potency is read from the fitted curve at half-maximal effect
[5] = target: Retinaldehyde dehydrogenase 3 (Homo sapiens) (UniProt P47895); assay: qHTS for Inhibitors of the Aldehyde Dehydrogenase Family (ALDH1A3) Validation screen (AID 2061312); also: nearly all actives have a fitted effect of over 45% in size

SMILES: Cc1cccc(-c2ccc(CN)cc2)c1
- Potency [1]: inactive

SMILES: CCc1ccccc1NC(=O)c1ccc(F)c(S(=O)(=O)N2CCN(c3cccc(Cl)c3)CC2)c1
- Potency [1]: inactive

SMILES: CN(Cc1ccc(-c2ccccc2)cc1)CC1CCCCC1
- Potency [1]: 35.5 µM (active)

SMILES: CN(C(=O)c1cnc2n[nH]c(-c3ccccc3)c2n1)c1ccccc1
- Potency [1]: inactive

SMILES: CCOc1cccc(CNC(=O)c2ccc(N3CCCC3)c(NC(=O)NCc3ccccc3)c2)c1
- Potency [1]: inactive

SMILES: COc1cc(F)ccc1-c1cnc2n[nH]c(-c3sccc3C)c2n1
- Potency [1]: inactive

SMILES: CCc1nn2c(=O)c(S(=O)(=O)Nc3ccc(Cl)cc3)c(C)nc2s1
- Potency [1]: inactive

SMILES: CCOc1ccc(NC(=O)N2CCC(CC(=O)NCc3ccccc3)C2)cc1 (stereo unspecified)
- Potency [1]: inactive

SMILES: O=C(O)c1cc(Br)c(O)c2ncccc12
- Potency [1]: inactive
- Potency [2]: 0.449 µM (active)

SMILES: CCCOc1ccc(C(=O)Nc2ccc(NC(=O)c3cccc(Cl)c3)cc2)cc1
- Potency [1]: inactive

SMILES: COc1ccc(C2(C(=O)NCc3ccccc3)CCOCC2)cc1
- Potency [1]: inactive

SMILES: O=C(CSc1nc2c(cnn2-c2ccc(F)cc2)c(=O)[nH]1)Nc1ccc(Br)cc1
- Potency [1]: inactive

SMILES: O=C(CC1CCOCC1)NCc1ccc(N2CCOCC2)cc1
- Potency [1]: inactive

SMILES: CCOc1ccc(CCNC(=O)c2cc3sccc3n2CC)cc1OCC
- Potency [1]: inactive

SMILES: CNCc1ccc(N2CCCC2)cc1
- Potency [1]: inactive

SMILES: COCCOc1ccc(C(=O)N[C@@H]2CN(C(=O)NCc3ccccc3)CCC[C@H]2O)cc1
- Potency [1]: inactive

SMILES: Cn1ncc2c(C(=O)NCC(F)(F)F)cc(-c3ccccc3F)nc21
- Potency [1]: inactive

SMILES: COc1ccc(-c2nnc3ccc(NCCc4ccccc4)nn23)nc1
- Potency [1]: 20 µM (active)

SMILES: O=S(=O)(Nc1nc2ccccc2s1)c1ccc(NCc2ccc(Br)cc2O)cc1
- Potency [1]: 14.2 µM (active)

SMILES: Cc1ccc(N[S+](=O)([O-])c2cc3c(cc2N[C@@H](C)CO)NC(=O)CC3)cc1N[C@@H](C)CO
- Potency [1]: 14.2 µM (active)
- Potency [2]: 2.83 µM (active)

SMILES: CCOc1ccc(S(=O)(=O)NCc2nc3cccnc3n2Cc2ccccc2OC)cc1
- Potency [1]: 15.8 µM (active)

SMILES: COc1ccccc1-c1ccc2ncc(Nc3cccc(O)c3)n2n1
- Potency [1]: inactive

SMILES: CCn1nc(-c2cccc(-c3ccnn3C)c2)nc1N(C)C
- Potency [1]: inactive

SMILES: O=C(Nc1ccccc1Cl)c1nc2cccnc2n(Cc2ccccc2)c1=O
- Potency [1]: inactive

SMILES: COc1ccc(C)cc1NC(=O)N1CCC(OC2CCN(Cc3ccccc3)CC2)CC1
- Potency [1]: inactive

SMILES: CCOCc1ccccc1Nc1ncnc2onc(-c3ccc(Cl)cc3)c12
- Potency [1]: inactive

SMILES: Cc1cc(=O)[nH]c(CCNc2nc(-c3ccncc3)nc3c2c(C)nn3C)n1
- Potency [1]: inactive

SMILES: O=C(CSc1nc(-c2cccs2)nc2cc(=O)[nH]n12)Nc1cccc(C(F)(F)F)c1
- Potency [1]: inactive

SMILES: CC(=O)Nc1ccc(CN2CCCC(N3CCN(c4ccccc4)CC3)C2)cc1 (stereo unspecified)
- Potency [1]: inactive

SMILES: CCc1ccc(O)c(C(=O)c2cnc3cc(-c4ccc(C)cc4)nn3c2)c1
- Potency [1]: inactive

SMILES: N#Cc1cccc(C(=O)Nc2ccc([C@H]3OCC(=O)N(C4CCOCC4)[C@@H]3CO)cc2)c1
- Potency [1]: inactive

SMILES: CCc1nn(-c2ccc(OC)cc2)c(Oc2ccccc2F)c1CCC(=O)NC(C)C
- Potency [1]: inactive

SMILES: CCc1nn2c(=O)c(S(=O)(=O)Nc3ccc(C)cc3C)c(C)nc2s1
- Potency [1]: inactive
- Potency [2]: inactive

SMILES: O=C(CSc1nc2ncccc2[nH]1)Nc1cc(F)ccc1F
- Potency [1]: inactive

SMILES: Cc1noc(C)c1-c1cnc(Nc2ccc(F)c(Cl)c2)c2c1CCO2
- Potency [1]: 31.6 µM (active)

SMILES: O=C(C#Cc1ccccc1)NC1CCCc2c1cnn2-c1ccc(F)cc1F (stereo unspecified)
- Potency [1]: inactive

SMILES: COc1ccc(-c2ccccc2C(=O)NCc2ccccn2)nn1
- Potency [1]: inactive

SMILES: O=C(c1ccccc1O)N(Cc1ccco1)Cc1ccco1
- Potency [1]: 12.7 µM (active)
- Potency [2]: 11.3 µM (active)
- Potency [3]: inactive

SMILES: Cc1sc(NC(=O)Cc2ccc3c(c2)OCO3)nc1-c1ccc2c(c1)CCN2C
- Potency [1]: 11.3 µM (active)
- Potency [2]: 12.7 µM (active)
- Potency [4]: 3.57 µM (active)

SMILES: O=C(Nc1sc2c(c1-c1nc3ccccc3s1)CCNC2)C(F)(F)F
- Potency [1]: inactive
- Potency [2]: 28.3 µM (active)
- Potency [3]: inactive

SMILES: Nc1ccc(CNc2ccc([S+](=O)([O-])Nc3nccs3)cc2)c(O)c1
- Potency [1]: 5.04 µM (active)
- Potency [2]: 17.9 µM (active)
- Potency [4]: 3.18 µM (active)

SMILES: Nc1nc2c(s1)C(c1ccccc1Cl)CC(=O)N2 (stereo unspecified)
- Potency [1]: 5.65 µM (active)
- Potency [3]: inactive

SMILES: Cc1ccn2c(Nc3ccc4c(c3)OCO4)c(-c3ccccn3)nc2c1
- Potency [1]: 17.9 µM (active)
- Potency [3]: inactive

SMILES: O=C(Nc1cccc(Cc2ccccc2)n1)c1ccc(-c2cccc([N+](=O)[O-])c2)o1
- Potency [1]: 6.34 µM (active)
- Potency [2]: 7.98 µM (active)
- Potency [3]: inactive
- Potency [4]: 5.65 µM (active)

SMILES: Cc1ccc(-c2ccnc(N3CCC(C(N)=O)CC3)n2)cc1
- Potency [1]: 5.04 µM (active)
- Potency [3]: inactive

SMILES: CCC(=O)NC(C)c1cc(Cl)c2ccccc2c1O (stereo unspecified)
- Potency [1]: 12.7 µM (active)
- Potency [2]: 1.01 µM (active)

SMILES: NC(=O)c1cccc(-c2cnc3c(O)ccc(C(=O)O)c3c2)c1
- Potency [1]: 11.3 µM (active)
- Potency [2]: 4.49 µM (active)
- Potency [3]: inactive
- Potency [4]: 8.96 µM (active)

SMILES: COc1cccc(CNc2ccc(S(=O)(=O)Nc3ccc(N4CCNCC4)nc3)cc2)c1O
- Potency [1]: 15.9 µM (active)
- Potency [2]: 22.5 µM (active)

SMILES: Cc1ccc(S(=O)(=O)Nc2cc(S(=O)(=O)c3ccc(C)cc3)c(O)c3cccnc23)cc1
- Potency [1]: 1.13 µM (active)
- Potency [2]: 2.01 µM (active)
- Potency [4]: 1.42 µM (active)

SMILES: COc1cc(/C=C(\C#N)C(=O)Nc2ccc(C(=O)O)cc2)ccc1OC(=O)c1cccc(F)c1
- Potency [1]: 15.8 µM (active)
- Potency [2]: inactive
- Potency [4]: inactive

SMILES: COc1ccc2ccccc2c1CN(C)CC(=O)Nc1ccc(N2CCOCC2)cc1
- Potency [1]: 11.3 µM (active)
- Potency [2]: 11.3 µM (active)
- Potency [4]: 7.98 µM (active)

SMILES: CC(=O)Nc1sc2c(c1-c1ccccc1)CCN(C(=O)OC(C)(C)C)C2
- Potency [1]: inactive
- Potency [3]: inactive
- Potency [4]: 7.98 µM (active)

SMILES: Cc1csc(CNc2ncnc3cc(-c4ccc5c(c4)OCO5)ccc23)n1
- Potency [1]: 7.94 µM (active)
- Potency [3]: inactive
- Potency [4]: 11.3 µM (active)

SMILES: COc1ccc(-c2ccc(C)cc2)cc1CC(=O)N(C)C(C)c1ccco1 (stereo unspecified)
- Potency [1]: 2.01 µM (active)
- Potency [2]: 6.31 µM (active)
- Potency [4]: 11.3 µM (active)

SMILES: Cc1cc(C)nc(NC(=S)N2CCN(c3ccc4nccn4c3)CC2)c1
- Potency [1]: 10.1 µM (active)
- Potency [2]: 14.2 µM (active)
- Potency [3]: inactive
- Potency [4]: 7.12 µM (active)

SMILES: Cc1c(C(=O)OCC2CCCC2)[nH]c2c1C(=O)CC(c1ccco1)C2 (stereo unspecified)
- Potency [1]: 15.8 µM (active)
- Potency [2]: 3.57 µM (active)
- Potency [3]: inactive
- Potency [4]: 1.13 µM (active)

SMILES: CC(=O)NC(C)c1cc(Cl)c2ccccc2c1O (stereo unspecified)
- Potency [1]: 3.18 µM (active)
- Potency [2]: 12.7 µM (active)
- Potency [4]: 4 µM (active)

SMILES: N#Cc1ccc(N2CCN(S(=O)(=O)c3ccc4c(c3)CC(=O)N4)CC2)cc1
- Potency [1]: 15.8 µM (active)
- Potency [3]: inactive
- Potency [4]: inactive

SMILES: CC(=O)Nc1ccc(OCc2cccc(-c3nc4ccccc4c(=O)n3Cc3ccco3)c2)cc1
- Potency [1]: 15.8 µM (active)
- Potency [2]: 7.98 µM (active)
- Potency [3]: inactive
- Potency [4]: 2.83 µM (active)

SMILES: O=S1(=O)Nc2c(ccc3cccnc23)-c2ccccc21
- Potency [1]: 8.96 µM (active)
- Potency [2]: 12.7 µM (active)
- Potency [4]: inactive

SMILES: N#Cc1cccc(OC2=NS(=O)(=O)c3ccccc32)c1
- Potency [1]: 12.7 µM (active)
- Potency [3]: inactive
- Potency [4]: 5.04 µM (active)

SMILES: Cc1c(C(=O)OC[C@H]2CCCO2)[nH]c2c1C(=O)CC(c1ccco1)C2 (stereo partly specified)
- Potency [1]: 12.7 µM (active)
- Potency [2]: 4 µM (active)
- Potency [3]: inactive
- Potency [4]: 1.42 µM (active)

SMILES: S=C(NCCCc1cnc[nH]1)NCCCN(Cc1ccccc1)c1ccc(Br)cn1
- Potency [1]: inactive
- Potency [3]: inactive

SMILES: CC(=O)Nc1sc2c(c1-c1nccs1)CCNC2
- Potency [1]: inactive
- Potency [2]: inactive
- Potency [3]: inactive

SMILES: NC(=O)C1CCN(c2nc(-c3ccc(-c4ccccc4)cc3)cs2)CC1
- Potency [1]: 28.3 µM (active)
- Potency [2]: inactive
- Potency [3]: inactive
- Potency [4]: inactive

SMILES: Cc1cc(C)nc(NC(=S)N2CCN(c3cccc4cnccc34)CC2)c1
- Potency [1]: 20.1 µM (active)
- Potency [2]: 8.96 µM (active)
- Potency [4]: 10.1 µM (active)

SMILES: O=C(Cc1ccccc1)Nc1sc2c(c1C(=O)Nc1ccc(Cl)cc1)CCCC2
- Potency [1]: inactive
- Potency [2]: 4 µM (active)
- Potency [3]: inactive
- Potency [4]: 11.3 µM (active)

SMILES: O=C1Cc2cc(S(=O)(=O)N3CCN(c4ccc(Br)cc4)CC3)ccc2N1
- Potency [1]: inactive
- Potency [2]: 20.6 µM (active)
- Potency [3]: inactive

SMILES: Oc1cc(-c2cccnc2)cc2cccnc12
- Potency [1]: 4.49 µM (active)
- Potency [2]: inactive
- Potency [3]: inactive

SMILES: CC(=O)N1CCN(c2ccc(NS(=O)(=O)c3ccc4c(c3)CC(=O)N4)cc2)CC1
- Potency [1]: inactive
- Potency [2]: inactive
- Potency [3]: inactive

SMILES: CCC(=O)NC(c1cccs1)c1cc([N+](=O)[O-])c2cccnc2c1OC (stereo unspecified)
- Potency [1]: 3.57 µM (active)
- Potency [2]: 2.01 µM (active)
- Potency [4]: 11.3 µM (active)

SMILES: CC(C)(C)C(=O)N1CCN(c2cccc(Nc3nn4c(=O)c5ccccc5nc4s3)c2)CC1
- Potency [1]: 28.3 µM (active)
- Potency [2]: 25.2 µM (active)
- Potency [3]: inactive
- Potency [4]: 7.98 µM (active)

SMILES: CC(=O)Nc1sc2c(c1-c1cccc3[nH]ncc13)CCNC2
- Potency [1]: 12.7 µM (active)
- Potency [2]: 10.1 µM (active)
- Potency [4]: 11.3 µM (active)

SMILES: COc1ccc(C(=O)c2ccc(-c3no[n+]([O-])c3C#N)cc2)cc1
- Potency [1]: 2.51 µM (active)
- Potency [2]: 12.6 µM (active)
- Potency [3]: inactive
- Potency [4]: 5.65 µM (active)

SMILES: CN(Cc1ccco1)Cc1ccc(O)c2ncccc12
- Potency [1]: 11.3 µM (active)
- Potency [2]: 2.52 µM (active)
- Potency [3]: inactive

SMILES: COC(=O)CCSC/C=C(\C)CCn1cc(CCc2ccc(-c3ccccc3)cc2)nn1
- Potency [1]: 8.96 µM (active)
- Potency [3]: inactive
- Potency [4]: 4.49 µM (active)

SMILES: Oc1ccc(Nc2ccccc2F)c2cccnc12
- Potency [1]: 7.98 µM (active)
- Potency [3]: 1.26 µM (active)
- Potency [4]: inactive

SMILES: C=CC(N)CCC(=O)O (stereo unspecified)
- Potency [5]: inactive

SMILES: C=CC(=O)N1CCC[C@@H](n2nc(-c3cccc(C(=O)Nc4ccc(C(C)C)c(C)c4)c3)c3c(N)ncnc32)C1
- Potency [5]: inactive
